According to PubChem BioAssay (Tox21):
Inconclusive results are not listed. Calls of active or inactive are those of the source. Unless noted, the call rests on the fitted dose curve; in most records, active means well fitted curve in the direction sought with a large enough effect in the repeat runs; inconclusive means weak or mixed curves; inactive means no such curve, though single readings can be large; an effect the other way counts as inactive or inconclusive.

Assays:
[1] = qHTS assay for small molecule agonists of the p53 signaling pathway (AID 651631; calls by dose curve; further: nearly all actives have a fitted effect of over 15% in size)
Outline: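 Readout was fluorescence from the LiveBLAzer FRET substrate, applied for 2 h at room temperature after 16 h compound exposure at 37 °C. Cells were the p53RE-bla HCT-116 line, with beta-lactamase driven by p53 response elements.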

[2] = qHTS assay for small molecules that induce genotoxicity in human embryonic kidney cells expressing luciferase-tagged ATAD5 (AID 651632); further: nearly all actives have a fitted effect of over 15% in size
Outline: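 Test compounds were delivered by pin tool onto HEK293T reporter cells (2,000/well) expressing ATAD5 fused to luciferase. After 16 hr at 37C, 5% CO2, Amplite was added for 30 min at room temperature and luminescence was measured.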

[3] = qHTS assay for small molecule agonists of the p53 signaling pathway - cell viability (AID 651633; calls by dose curve; further: series mostly up to about 83 µM; nearly all actives have a fitted effect of over 30% in size)
Outline: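 Viability counter-read: CellTiter-Glo luminescence (30 min, room temperature) in the same p53RE-bla plates. These plates had been exposed to compounds for 16 h at 37 C.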

[4] = qHTS assay for small molecules that induce genotoxicity in human embryonic kidney cells expressing luciferase-tagged ATAD5 - cell viability (AID 651634; calls by dose curve; further: nearly all actives have a fitted effect of over 25% in size)
Outline: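 Quantitative high-throughput format. HEK293T cells expressing ATAD5 fused to luciferase were plated at 2,000 cells/well and treated 15.5 hr with compound versus DMSO. Viability was determined by fluorescent live-cell protease substrate, 30 min at 37C.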

[5] = qHTS assay for small molecule disruptors of the mitochondrial membrane potential - cell viability (AID 720634; calls by dose curve;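 further: human HepG2 liver cancer cells; series mostly up to about 83 µM; nearly all actives have a fitted effect of over 20% in size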)
Outline: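 Same-well counter-screen: following the MMP dye addition, CellTiter-Glo was added to 1 hr compound-treated HepG2 cells and luminescence read after 30 min at room temperature.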

[6] = qHTS assay for small molecule disruptors of the mitochondrial membrane potential (AID 720635)
Outline: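 Mitochondrial membrane potential tracked with Mito-MPS dye, red aggregates (ex 540/em 590 nm) against green monomers (ex 490/em 535 nm). Compound treatment 1 hr at 37C, dye 30 min in HepG2.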

[7] = qHTS assay to test for compound auto fluorescence at 590 nm (red) in HepG2 cells (AID 720674)
Outline: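 We screened compounds on adherent HepG2 cells, incubating them for an hour at 37 C in 5% CO2 before reading emission at 590 nm under 540 nm excitation; values reflect equivalence to Rose Bengal sodium fluorescence.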

[8] = qHTS assay to test for compound auto fluorescence at 535 nm (green) in HepG2 cells (AID 720675)
[9] = qHTS assay to test for compound auto fluorescence at 460 nm (blue) in HEK293 cells (AID 720678)
Outline: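 Blue read-out at excitation 405 nm and emission 460 nm follows overnight compound exposure of HEK293 cells at 37C in 5% CO2. Activity is given as auto fluorescence equivalency to triamterene.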

[10] = qHTS assay to test for compound auto fluorescence at 590 nm (red) in HEK293 cells (AID 720679)
Outline: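 Red channel, Ex/Em 540/590nm; signal expressed as equivalency to Rose Bengal sodium. HEK293, 2,000 cells/well, 10% dialyzed FBS; 23 nL compound pinned after 4-5 hr attachment; overnight 37C/5% CO2 before reading.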

[11] = qHTS assay to test for compound auto fluorescence at 535 nm (green) in HEK293 cells (AID 720680)
[12] = qHTS assay to test for compound auto fluorescence at 460 nm (blue) in HEK293 cell free culture (AID 720681)
Outline: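 Blue fluorescence (Ex 405/Em 460 nm, triamterene-equivalent) was read immediately after pin transfer of compound or DMSO into medium (DMEM, 10% FBS) without cells.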

[13] = qHTS assay to test for compound auto fluorescence at 535 nm (green) in HEK293 cell free culture (AID 720682)
Outline: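 Compounds were pin-transferred into cell-free DMEM with 10% FBS, and green fluorescence was read at excitation 485 nm and emission 535 nm. Intensities were expressed as fluorescein-equivalent values.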

[14] = qHTS assay to test for compound auto fluorescence at 590 nm (red) in HEK293 cell free culture (AID 720683)
Outline: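 Red-channel autofluorescence of compounds in culture medium (DMEM, 10% FBS), no cells, measured at 540/590 nm. Rose Bengal sodium is the reference fluorophore for equivalence.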

[15] = qHTS assay to test for compound auto fluorescence at 590 nm (red) in HepG2 cell free culture (AID 720684)
Outline: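 Cell-free; medium MEM + 10% FBS; compound or DMSO added by pintool; read Ex 540/Em 590 nm; Rose Bengal sodium as red reference fluorophore.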

[16] = qHTS assay to test for compound auto fluorescence at 460 nm (blue) in HepG2 cell free culture (AID 720685)
Outline: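 Cell-free plates of MEM plus 10% FBS received 23 nL compound or DMSO vehicle; blue-channel (405/460 nm) intensity scored against triamterene as reference fluorophore.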

[17] = qHTS assay to test for compound auto fluorescence at 535 nm (green) in HepG2 cell free culture (AID 720686)
[18] = qHTS assay to test for compound auto fluorescence at 460 nm (blue) in HepG2 cells (AID 720687)
Outline: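 Blue-channel autofluorescence (Ex/Em 405/460 nm, triamterene-equivalent) was measured after 1 hr compound exposure at 37 C, 5% CO2. Cells were HepG2, plated overnight at 37 C in MEM plus 10% FBS.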

[19] = target: Glucocorticoid receptor (Homo sapiens) (UniProt P04150); test: qHTS assay to identify small molecule agonists of the glucocorticoid receptor (GR) signaling pathway (AID 720691; active means well fitted activation curve with a large enough effect in the signal ratio in the repeat runs, not every such curve was filed as active; the % refers to the signal ratio)
Glucocorticoid receptor (Homo sapiens), sequence (P04150 whole entry, looked up): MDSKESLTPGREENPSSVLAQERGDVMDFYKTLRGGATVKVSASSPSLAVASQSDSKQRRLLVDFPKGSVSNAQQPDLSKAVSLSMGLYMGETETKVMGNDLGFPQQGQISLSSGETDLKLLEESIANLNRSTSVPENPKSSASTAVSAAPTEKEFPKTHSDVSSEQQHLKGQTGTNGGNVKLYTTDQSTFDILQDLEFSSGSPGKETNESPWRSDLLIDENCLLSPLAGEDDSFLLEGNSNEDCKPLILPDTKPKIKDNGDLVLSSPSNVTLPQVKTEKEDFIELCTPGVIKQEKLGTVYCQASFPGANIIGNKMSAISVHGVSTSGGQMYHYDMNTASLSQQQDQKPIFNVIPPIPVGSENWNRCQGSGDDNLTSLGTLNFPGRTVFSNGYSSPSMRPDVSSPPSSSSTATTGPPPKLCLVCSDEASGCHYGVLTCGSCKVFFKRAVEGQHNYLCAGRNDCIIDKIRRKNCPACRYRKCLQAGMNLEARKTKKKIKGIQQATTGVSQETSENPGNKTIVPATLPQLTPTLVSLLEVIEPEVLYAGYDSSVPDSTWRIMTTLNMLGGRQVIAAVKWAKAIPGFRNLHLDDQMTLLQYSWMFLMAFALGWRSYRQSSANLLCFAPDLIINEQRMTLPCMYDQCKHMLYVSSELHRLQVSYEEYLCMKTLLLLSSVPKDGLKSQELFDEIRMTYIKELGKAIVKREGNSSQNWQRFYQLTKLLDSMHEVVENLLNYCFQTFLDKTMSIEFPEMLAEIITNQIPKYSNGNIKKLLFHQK
Outline: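 A HeLa cervical cancer line expressing GR and a glucocorticoid response element-driven beta-lactamase gene is treated with compounds for 18 h; LiveBLAzer B/G FRET substrate is then applied and fluorescence read.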

[20] = target: Glucocorticoid receptor (Homo sapiens) (UniProt P04150); test: qHTS assay to identify small molecule antagonists of the glucocorticoid receptor (GR) signaling pathway (AID 720692; active means well fitted inhibition curve with a large enough effect in the signal ratio in the repeat runs, not every such curve was filed as active; the % refers to the signal ratio)
Outline: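 GRE-bla HeLa line, dex-stimulated (5 nM final). Compound exposure 18 h, 37 C. Beta-lactamase FRET read after 2 h RT substrate.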

[21] = qHTS assay to identify small molecule antagonists of the glucocorticoid receptor (GR) signaling pathway - cell viability counter screen (AID 720693); further: nearly all actives have a fitted effect of over 55% in size
[22] = qHTS assay for identifying genotoxic compounds that show differential cytotoxicity against isogenic chicken DT40 cell lines with known DNA damage response pathways - wild type cell line (AID 743012); further: nearly all actives have a fitted effect of over 60% in size
Outline: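 300 wt DT40 cells/well; cpd (DMSO) pintool-transferred after ~0.5 h at 37 C/5% CO2; 40 h incubation; CellTiter-Glo added, 30 min RT; luminescence read.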

[23] = qHTS assay for identifying genotoxic compounds that show differential cytotoxicity against isogenic chicken DT40 cell lines with known DNA damage response pathways - Rev3 mutant cell line (AID 743014); further: nearly all actives have a fitted effect of over 55% in size
[24] = qHTS assay for identifying genotoxic compounds that show differential cytotoxicity against isogenic chicken DT40 cell lines with known DNA damage response pathways - Rad54/Ku70 mutant cell line (AID 743015); further: nearly all actives have a fitted effect of over 60% in size
[25] = qHTS assay to identify small molecule antagonists of the androgen receptor (AR) signaling pathway - cell viability counter screen (AID 743033; further: nearly all actives have a fitted effect of over 45% in size)

Measured: Potency

NC(=O)CN1CC(O)CC1=O (stereo not given)
inactive: all assays above
